Results from PMC4336329 (PLoS ONE, 2015).
The whole screen tested about 310,000 compounds, of which about 14,000 (4.5%) showed an effect of 50% or more. The effect is printed as a negative number. Only a selection was taken, and strong results are over-represented in it overall.
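Further: peak tail current of the secondary pulse compared with the same well before compound.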

These molecules were tested against human ether-à-go-go-related gene (hERG) potassium channel (human, UniProt Q12809) (assay: primary screen, population patch clamp on CHO cells stably expressing hERG; higher = less effect of the substance).
Sequence of human ether-à-go-go-related gene (hERG) potassium channel (Q12809 whole entry, looked up): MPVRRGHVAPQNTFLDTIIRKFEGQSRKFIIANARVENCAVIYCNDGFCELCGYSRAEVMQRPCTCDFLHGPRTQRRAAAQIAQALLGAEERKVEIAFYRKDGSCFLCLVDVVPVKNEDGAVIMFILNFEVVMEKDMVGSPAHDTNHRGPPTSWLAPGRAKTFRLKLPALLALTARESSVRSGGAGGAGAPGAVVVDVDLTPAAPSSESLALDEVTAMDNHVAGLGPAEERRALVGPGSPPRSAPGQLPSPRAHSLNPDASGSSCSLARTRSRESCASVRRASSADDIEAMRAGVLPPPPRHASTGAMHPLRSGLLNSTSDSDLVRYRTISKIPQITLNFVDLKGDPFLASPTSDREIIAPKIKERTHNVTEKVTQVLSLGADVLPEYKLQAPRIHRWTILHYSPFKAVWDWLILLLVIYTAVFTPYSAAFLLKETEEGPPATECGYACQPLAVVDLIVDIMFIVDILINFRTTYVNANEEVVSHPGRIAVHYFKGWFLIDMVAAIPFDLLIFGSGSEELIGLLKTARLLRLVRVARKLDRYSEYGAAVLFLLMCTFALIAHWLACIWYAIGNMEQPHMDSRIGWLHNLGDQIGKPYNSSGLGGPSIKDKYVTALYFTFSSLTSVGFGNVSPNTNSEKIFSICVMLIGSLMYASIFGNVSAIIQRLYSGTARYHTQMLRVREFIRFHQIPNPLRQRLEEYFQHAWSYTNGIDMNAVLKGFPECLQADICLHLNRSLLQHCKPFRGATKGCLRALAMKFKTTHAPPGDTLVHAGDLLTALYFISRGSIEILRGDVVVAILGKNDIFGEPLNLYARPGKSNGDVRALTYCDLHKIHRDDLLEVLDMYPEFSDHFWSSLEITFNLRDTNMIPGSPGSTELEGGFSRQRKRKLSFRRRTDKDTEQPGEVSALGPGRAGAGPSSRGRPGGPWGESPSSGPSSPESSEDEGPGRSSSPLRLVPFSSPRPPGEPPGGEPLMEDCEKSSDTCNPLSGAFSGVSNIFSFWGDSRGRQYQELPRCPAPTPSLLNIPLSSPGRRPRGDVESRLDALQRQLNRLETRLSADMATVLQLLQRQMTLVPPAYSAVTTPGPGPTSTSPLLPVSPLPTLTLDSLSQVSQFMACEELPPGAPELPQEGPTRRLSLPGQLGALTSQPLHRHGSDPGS
`Cc1ccccc1OCC(O)CN1CCCCC1.Cl` (centres unmarked) was tested, and the “hERG current change (%, negative = inhibition) at 10uM” value was 9.68%.
In the case of `Cc1ccc(-n2c(SCC(N)=O)nnc2-c2ccc(S(=O)(=O)N3CCCCC3)cc2)c(C)c1`, the “hERG current change (%, negative = inhibition) at 10uM” value is reported as -52.7%.
With `Cc1cc(C)n(-c2cccc(CN(C)Cc3nc(-c4cnccn4)no3)c2)n1` the “hERG current change (%, negative = inhibition) at 10uM” value was 10.8%.
With `CCCC(=O)Nc1ccc(C)c(O)c1` the “hERG current change (%, negative = inhibition) at 10uM” value was 4.76%.
`S=C(Nc1ccccc1)Nc1ccc2cn[nH]c2c1` was tested, and the “hERG current change (%, negative = inhibition) at 10uM” value was -14.5%.
For `CN(C)CC#CCOC(c1ccccc1)c1ccccc1.Cl`, the “hERG current change (%, negative = inhibition) at 10uM” value was -16.1%.
`Cl.OCCNc1nc(-c2ccccc2)nc2ccccc12` was tested, and the “hERG current change (%, negative = inhibition) at 10uM” value was 2.57%.
`O=C(NCc1ccccc1)c1ccc2c(=O)n(CC3CCCO3)c(=S)[nH]c2c1` (centres unmarked) was tested, and the “hERG current change (%, negative = inhibition) at 10uM” value was -2.39%.
`CCOC(=O)c1ccc(N2C(=O)C3CC=C(C)CC3C2=O)cc1` (centres unmarked) was tested, and the “hERG current change (%, negative = inhibition) at 10uM” value was 7.74%.
`O=C(CCN1CCN(c2ccc(Cl)cc2)CC1)Nc1ccccc1F` was tested, and the “hERG current change (%, negative = inhibition) at 10uM” value was -34%.
`CC(C)NCCCCOc1cccc(Br)c1.O=C(O)C(=O)O` was tested, and the “hERG current change (%, negative = inhibition) at 10uM” value was -25.8%.
With `COCC(=O)Nc1nc2n(n1)C(c1ccccc1)CC(c1ccc(OC)cc1)N2` (centres unmarked) the “hERG current change (%, negative = inhibition) at 10uM” value was -3.73%.
`COc1ccccc1C(=O)Nc1ccc2c(c1)nc(CN1CCN(C(C)=O)CC1)n2C` was tested, and the “hERG current change (%, negative = inhibition) at 10uM” value was -80%.
In the case of `C=CCNc1nc(C(=O)OCC)nc2ccccc12`, the “hERG current change (%, negative = inhibition) at 10uM” value is reported as 11.1%.
In the case of `COc1cc2c(cc1OC)-c1c3c(cc4c1[C@@H](C2)N(C)CC4)OCO3`, the “hERG current change (%, negative = inhibition) at 10uM” value is reported as -31.7%.
With `CCn1nc(C(=O)OCC(=O)c2cc(C)n(Cc3cccs3)c2C)c2ccccc2c1=O` the “hERG current change (%, negative = inhibition) at 10uM” value was 7.14%.
With `COc1ccccc1NC(=O)CSc1ncn(-c2ccccc2)n1` the “hERG current change (%, negative = inhibition) at 10uM” value was -41.1%.
`COc1ccccc1CC(=O)Nc1ccc(O)cc1C(=O)O` was tested, and the “hERG current change (%, negative = inhibition) at 10uM” value was 0.828%.
With `CC(C)=CCN1CCN(Cc2nc(-c3ccc(F)cc3)cs2)CC1CCO` (centres unmarked) the “hERG current change (%, negative = inhibition) at 10uM” value was -69%.
In the case of `Cc1cc(Br)ccc1NC(=O)c1ccco1`, the “hERG current change (%, negative = inhibition) at 10uM” value is reported as 0.934%.
In the case of `COc1cc(C(=O)NC(=S)Nc2ccc3oc(=O)ccc3c2)cc(OC)c1OC`, the “hERG current change (%, negative = inhibition) at 10uM” value is reported as 9.8%.
`Cc1cc(C(=O)CSc2cccc[n+]2[O-])c(C)n1-c1ccc(OC(F)F)cc1` was tested, and the “hERG current change (%, negative = inhibition) at 10uM” value was -61.9%.
With `CCC(C)(C)NC(=O)C(c1ccccn1)N(C(=O)c1csnn1)c1ccccc1` (centres unmarked) the “hERG current change (%, negative = inhibition) at 10uM” value was 5.39%.
In the case of `O=C(CNC1CCCCC1)NN=C(c1ccccc1)c1ccccc1`, the “hERG current change (%, negative = inhibition) at 10uM” value is reported as -59.8%.
For `Cc1ccc(S(=O)(=O)NCC(=O)N(c2ccccc2)C(C(=O)NCc2ccccc2)c2ccco2)cc1` (centres unmarked), the “hERG current change (%, negative = inhibition) at 10uM” value was -6.04%.
In the case of `COc1cccc(N2CC(C(=O)N3CCC4(CC3)CC(=O)c3ccccc3O4)CC2=O)c1` (centres unmarked), the “hERG current change (%, negative = inhibition) at 10uM” value is reported as -53.5%.
For `O=C(O)/C=C/c1ccc2ccccc2n1`, the “hERG current change (%, negative = inhibition) at 10uM” value was 2.35%.
With `O=C(Cc1n[nH]c(=O)c2ccccc12)Nc1cccc(S(=O)(=O)N2CCCC2)c1` the “hERG current change (%, negative = inhibition) at 10uM” value was -5.36%.
In the case of `Cc1ccccc1-n1ncc2c1CC(C)(C)CC2NC(=O)CCN1Cc2ccccc2C1=O` (centres unmarked), the “hERG current change (%, negative = inhibition) at 10uM” value is reported as -3.54%.
